Measurements reported in PubChem BioAssay (NCI).
About 83,000 compounds went through this panel and 20% of them were active in at least one assay; those are over-represented in the sample as a whole.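 Plates (96-well) were seeded with cells, treated with compound at one concentration, and incubated for 48 hours before percent growth was determined.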 Values without a mark were called inactive. Calls of active or inactive are those of the source. How the source made its calls: active means growth percent below 10; inactive means the rest.

Assays:
Assay in all cases: NCI-60 one-dose screen, 48 h (100 = growth as untreated, 0 = no growth, -100 = all killed)
[1] = test system: T-47D breast; settings: 10 µM
[2] = test system: BT-549 breast; settings: 10 µM
[3] = test system: MDA-MB-435 melanoma; settings: 10 µM
[4] = test system: MCF7 breast; settings: 10 µM unless noted
[5] = test system: HCT-116 colon; settings: 10 µM
[6] = test system: HCC-2998 colon; settings: 10 µM
[7] = test system: KM12 colon; settings: 10 µM
[8] = test system: SW-620 colon; settings: 10 µM

| SMILES | growth [1] | growth [2] | growth [3] | growth [4] | growth [5] | growth [6] | growth [7] | growth [8] |
| --- | --- | --- | --- | --- | --- | --- | --- | --- |
| OCC(O)C(O)C(O)C(O)/C=N/O (stereo not drawn) | 87.4% | 91.5% | 108% | 96.3% | 91.3% | 102% | 101% |  |
| O=c1cc(-c2ccccc2)oc2c1ccc1ccccc12 | 72% | 97.6% | 88.6% | 67.3% |  | 98.8% | 98.8% |  |
| Cc1ccc(S(=O)(=O)O)c(C)c1 | 92.5% | 109% | 107% | 95.3% | 101% | 107% | 109% |  |
| CCOC(=O)C1=C(C)NC(=O)NC1c1cccs1 (stereo not drawn) | 102% | 123% | 125% | 101% | 116% |  | 109% |  |
| CCCNc1ccc(C2=NCCCN2)cc1 | 97.3% | 90% | 95.9% | 97.7% | 97% |  | 94.5% |  |
| CC(C(=O)O)(C1CCCCC1)C1(O)CCCCC1 (stereo not drawn) | 102% | 103% | 105% | 105% | 104% | 96.3% | 98.4% |  |
| Cc1cc(OCCO)cc(C)c1Cl | 111% | 116% |  | 110% | 101% | 102% | 107% | 107% |
| O=C(O)c1ccccc1NCc1ccco1 | 103% | 101% | 119% | 97.4% | 105% | 80.9% | 117% |  |
| O=C(CCl)Nc1ccc2c(c1)C(=O)c1ccc(NC(=O)CCl)cc1C2=O | -48.7% (active) | -91% (active) | -71.6% (active) | -60.7% (active) | -79.8% (active) | -77.8% (active) | -72.2% (active) |  |
| C[C@@H](c1ccccc1)[C@@H](C(=O)O)c1ccccc1 | 101% | 97.6% | 104% | 93.4% | 102% |  | 109% |  |
| C[C@]12CC[C@@H]3c4ccc(OCC(=O)O)cc4CC[C@H]3[C@@H]1CCC2=O | 114% | 102% | 116% | 130% |  |  | 105% |  |
| Cc1cc(/C=C/c2ccc3cc(N(C)C)ccc3[n+]2C)c(C)n1-c1ccccc1 | -47.3% (active) | -52.2% (active) | -49.8% (active) | -11.6% (active) | -10.3% (active) | 0.715% (active) | -62.1% (active) |  |
| NC(=S)NN=C1CCCC1 | 40.8% | 107% | 103% | 21.7% | 8.81% (active) | 97.7% | 101% |  |
| COC(=O)Nc1nc2ccc(C(=O)c3cccs3)cc2[nH]1 | 91.1% | 26.3% | -47.6% (active) | 14.6% | 11.7% | 12.1% | 7.54% (active) |  |
| CC1CCCC(CC(N)=O)CC1 (stereo not drawn) | 101% | 116% | 104% | 103% | 98.4% | 102% | 107% |  |
| O=C(CCl)N1CCN(C/C=C/c2ccccc2)CC1 | 83.8% | 94% | 85% | 62.1% | 68.5% | 125% | 112% |  |
| CCc1ccc(/C(C#N)=C/C=C/c2ccccc2)cc1 | 35.3% | 68.5% | -17.5% (active) | 16.2% | 33.5% | 60.8% | 35.1% |  |
| CSC(=N\N=C\c1ccc(N(C)C)cc1)/N=C/N(C)C | 94.9% | 113% | 102% | 97% | 102% | 108% | 110% |  |
| CCCC[P+](c1ccccc1)(c1ccccc1)c1ccccc1 | 26.5% | 17.8% |  | 24.1% | 39.2% | 32.2% | 23.2% | 64.5% |
| O=C(Cc1ccccc1)Cc1ccccc1 | 102% | 107% | 105% | 106% | 98.1% | 114% | 103% |  |
| C/C(=C\c1cc(Cl)ccc1OCC(=O)O)[N+](=O)[O-] | 85.9% | 117% | 105% | 90.4% | 109% | 111% | 105% |  |

| SMILES | growth [1] | growth [2] | growth [3] | growth [4] | growth [5] | growth [6] | growth [7] | growth [8] |
| --- | --- | --- | --- | --- | --- | --- | --- | --- |
| O=C(O)CCCc1ccccc1 | 101% | 105% | 98.9% | 104% | 104% | 107% | 114% |  |
| CN(C)C(C)(C)CC(C)(C)C | 104% |  | 109% | 101% | 100% | 109% |  | 101% |
| CC(=O)Cc1cc(-c2cc(CC(C)=O)[nH]n2)n[nH]1 |  | 88.4% | 103% | 93.2% | 103% | 112% |  | 98.5% |
| O=C(NCO)c1ccccc1 | 102% |  | 108% | 101% | 105% | 111% | 102% | 103% |
| OCc1cccc2ccccc12 | 103% |  | 116% | 96.3% | 103% | 108% | 107% |  |
| CCOc1ccc(/C=N/N=C(N)N)cc1OCC | 88.4% |  | 99% | 82.3% | 95.8% | 101% | 108% |  |
| O=C(O)[C@@H]1[C@H]2C[C@H]3c4[nH]c5ccccc5c4CCN3C[C@@H]2CC[C@@H]1O | 114% |  | 113% | 103% | 92.6% | 135% | 113% |  |
| O=[N+]([O-])c1ccc(Cl)c(S(=O)(=O)O)c1 | 103% |  | 117% | 98.4% | 104% | 102% | 105% | 107% |
| NC(C(=O)O)c1ccc([N+](=O)[O-])cc1 (stereo not drawn) | 99.3% |  | 111% | 95.3% | 105% | 111% | 99.4% | 109% |
| O=C(N/N=C\c1cc(Br)cc(Br)c1O)N/N=C/c1cc(Br)cc(Br)c1O | 62.3% |  | 66.9% | 52.1% | 31.2% |  | 66.7% | 56.3% |
| CCOC(=O)c1cc(/C=C/c2ccc(Cl)cc2Cl)on1 |  | 26.3% | 66.8% | 0.711% (active) | -86.6% (active) | 82% | -29.7% (active) | -13.6% (active) |
| CC(C)(O)C#CC#CC(C)(C)O |  | 93.7% | 103% | 101% | 96.5% | 96.4% | 108% | 104% |
| O=C(c1ccccc1)C1CCC1 | 99.7% |  | 112% | 71.5% | 106% | 100% | 105% | 103% |
| O=S(=O)(O)C(Nc1ccccc1)c1ccccc1 (stereo not drawn) | 93.7% |  | 104% | 98.5% | 103% | -12.8% (active) | 100% | 102% |
| CCCCCCCCCCCCCCCCC1CC(=O)OC1=O (stereo not drawn) | 97.4% |  | 101% | 98.5% |  | 114% | 108% | 105% |
| O=C1C=CC(=O)N1c1ccc(I)cc1Cl | 84.1% |  |  | 98.1% | 96.9% | 95.7% | 115% | 107% |
| O=C1C=CC2=C3c4cc(O)c(O)cc4CC3(O)COC2=C1O (stereo not drawn) | 113% |  | 111% | 98.1% | 99% | -35.6% (active) | 114% | 101% |
| C=CC(=O)OCCCCCCCC | 105% |  | 106% | 95.3% | 100% | 104% | 101% | 103% |
| CCC(O)CC(CC)CO (stereo not drawn) | 115% |  | 114% | 97.8% | 100% | 109% |  | 110% |
| CCCCN(CCCC)CCCO | 107% |  | 117% | 96.7% | 110% | 94.1% | 104% | 120% |
| CC1=CC(C)(C)NC(=S)N1c1ccc(S(=O)(=O)O)c2cccc(S(=O)(=O)O)c12 | 106% |  | 106% | 108% |  | 108% | 94.6% | 95.2% |
